Reference: PubChem BioAssay

assay: compound effects on hepatocellular carcinoma cell viability – HepG2, calcein-AM fluorescence, 48 h, basal, profiling panel (AID 1164); conditions: higher = more signal; also: test concentration not given here

Structure (SMILES) | z-score
CN1CCC(CCCO)=CC1c1ccc(CN2CCCC2)cc1 (stereo not drawn) | -0.86
C=C[C@H](C)[C@@H](O)c1ccc(O)c2ccccc12 | -0.218
COCCOC(=O)N1C(=O)[C@@]2(c3cc(C#CC4=CCCCC4)ccc31)[C@H](C(=O)N1CCc3cc(OC)c(OC)cc3C1)[C@H]1C(=O)O[C@H](c3ccccc3)[C@H](c3ccccc3)N1[C@@H]2c1ccccc1OCCO | 0.274
COC(=O)C1=CC(CCCO)=CC(C2CC2)N(Cc2sc3ccccc3c2Cl)C=C1C(=O)OC (stereo not drawn) | -0.514
NC(=O)NCC#Cc1ccc2c(c1)[C@]1(C(=O)N2)[C@H](C(=O)N2CCCCCCC2)[C@H]2C(=O)O[C@H](c3ccccc3)[C@H](c3ccccc3)N2[C@@H]1c1ccc(OCCO)cc1 | -1.09
COc1ccccc1CN1C(=O)c2ccccc2[C@@H](C(=O)NCCN2CCOCC2)[C@@H]1c1ccc(CO)cc1 | 0.556
O=c1cccc(C=Cc2ccccc2)o1 | 0.645
C=C[C@@H](COC(C)=O)N(Cc1ccc([N+](=O)[O-])cc1)S(=O)(=O)c1ccc(Br)cc1 | 0.452
CC(C)C(=C=CC[C@@H](O)c1ccccc1OCCO)C[C@@H](O)c1ccccn1 | -0.0925
CCCCC=C[C@@H](NC(=O)c1ccc(C(=O)OC)cc1)c1ccccc1 | -0.721
O=c1oc(-c2ccccc2)nc2cc(Br)ccc12 | 0.659
C=CC(COC(C)=O)NS(=O)(=O)c1ccc(Br)cc1 (stereo not drawn) | -0.239
CS(=O)(=O)CCOC(=O)C1=CC(CCCO)=CC(c2cccs2)N(Cc2cc3c(cc2Br)OCO3)C=C1C(=O)OCCS(C)(=O)=O (stereo not drawn) | 0.392
CCC[C@@H]1C=C(C(=O)O)[C@H](c2ccc(C)cc2)N1S(=O)(=O)c1ccc(C)cc1 | -0.522
CC(C)NC(=O)[C@@H]1c2ccccc2C(=O)N(Cc2ccccc2)[C@H]1c1ccc(CO)cc1 | -0.116
Cc1ccc(S[C@]2(C(=O)NCc3ccccc3)CC(=O)N(Cc3ccccc3)[C@@H]2c2ccc(CO)cc2)cc1 | 0.0772
COC(=O)c1ccc(C(O)C2C=CC3C(=O)N(C)C(=O)C3N2NC(=O)OC(C)(C)C)o1 (stereo not drawn) | 0.0285

Structure (SMILES) | z-score
COc1ccc(C(=O)Nc2cccc(CN3C(=O)[C@]4(O[C@H](CC(=O)N5CCC[C@H]5CO)[C@@H]([Si](C)(C)c5ccc(OC)cc5)[C@@H]4C)c4ccccc43)c2)cc1 | -3.13
CC(C)Cc1ccc(CN2CC[C@@H](NS(=O)(=O)c3ccccc3)C2)cc1 | -1.63
C=CCC(OC(C)=O)[C@@H]1[C@@H](N(Cc2cccc3ccccc23)C(=O)c2cccc3ccccc23)c2cc(OCCCO)ccc2N1C(=O)c1ccc2ccccc2n1 (stereo partly drawn) | -0.571
COCCOC(=O)N1C(=O)[C@@]2(c3cc(C#CCNC(N)=O)ccc31)[C@H](c1ccc(OCCO)cc1)N1[C@H](c3ccccc3)[C@H](c3ccccc3)OC(=O)[C@H]1[C@@H]2C(=O)N1CCc2cc(OC)c(OC)cc2C1 | 0.34
O=C1C=CC(=O)[C@@H]2CC(COc3ccccc3)=C3[C@@H](CCc4ccccc4)OB(O)C[C@@H]3[C@H]12 | -0.478
[N-]=[N+]=NCc1ccccc1[C@@H]1OC(c2ccc(OCCCO)cc2)=N[C@]1(Cc1ccccc1N=[N+]=[N-])C(=O)NCc1ccccc1 | -0.829
NCCCCCCNC(=O)[C@H]1C[C@H]2C(=O)NCC(=O)N2[C@H]1c1cccc(OCCO)c1 | 0.674
CCCCCN1CC=CC23O[C@@H]4/C=C\CCC(C)OC(=O)C4[C@H]2C(=O)N(CCCCCO)[C@@H]3C1=O (stereo partly drawn) | 0.167
O=C(NCc1ccccc1)[C@]1(CCS(=O)(=O)c2ccccc2)N=C(c2ccc(OCCCO)cc2)O[C@@H]1c1ccccc1 | -0.708
C=CC(=C)C1=CCO[C@@H]1[C@H]1CCCN1S(=O)(=O)c1ccccc1[N+](=O)[O-] | 0.324
COc1ccc(C(=O)Nc2cccc(CN3C(=O)[C@@]4(O[C@@H](CCn5cc(CCO)nn5)[C@H]([Si](C)(C)c5ccc(OC)cc5)[C@H]4C)c4ccccc43)c2)cc1 | -4.58
CCCC[C@H]1OB(O)C[C@H]2C1=C(C)C[C@H]1C(=O)N(Cc3ccccc3)C(=O)[C@H]12 | -0.152
COc1ccc(NN2C(C(O)c3ccc(OC)c(OCc4ccccc4)c3)C=CC3C(=O)N(C4CCCCC4)C(=O)C32)cc1 (stereo not drawn) | 0.337
COCC(=C=CC[C@H](O)c1ccc(OCCO)cc1)C[C@H](O)c1cc(Cl)cc(Cl)c1O | -0.616
O=C/C=C/c1ccc2c(c1)OCO2 | 0.782
Cc1ccc(S[C@]2(C(=O)NCC(C)C)CC(=O)N(Cc3ccccc3Cl)[C@@H]2c2ccc(CO)cc2)cc1 | -0.45
